Results: the supplement of paper PMC7156485
Values without a mark were called inactive.
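Note: TDF is a line of transformed human dermal fibroblasts of mesenchymal origin.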

These compounds were tested on TDF (assay: H1.0 immunofluorescence intensity relative to DMSO (% of DMSO); higher = stronger H1.0 induction, active = 120 or more). Conditions: concentration: 10 µM; 24 h.
Summary of the method: (§1)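 Cell number or H1.0 nuclear intensity appears as percent of the plate control, based on the median of replicates. Measurements came from HCC1569 and TDF cells exposed in triplicate to compounds at 10 µM for 24 h at 37 °C, then imaged in six fields per well at ×10. Positional effects were smoothed out of HCC1569 values.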
In the case of Cl.NC(=O)c1ccc(OCC(O)CN2CC=C(c3ccc(F)cc3)CC2)cc1 (configuration not stated), the H1.0 immunofluorescence intensity is reported as 96.4.
Work on CN1CC(C(=O)NC2(C)OC3(O)C4CCCN4C(=O)C(Cc4ccccc4)N3C2=O)C=C2c3cccc4[nH]cc(c34)CC21 (configuration not stated) [Ergotamine] yielded an H1.0 immunofluorescence intensity of 95.3.
With CC1CCCC=CC2CC(O)CC2C(O)C=CC(=O)O1 (configuration not stated) [Brefeldin A] the H1.0 immunofluorescence intensity was 132 (active).
In the case of CC(C)(C)NCC(O)c1ccccc1Cl (configuration not stated) [Tulobuterol], the H1.0 immunofluorescence intensity is reported as 90.7.
CC(C)N(CCC(C(N)=O)(c1ccccc1)c1ccccn1)C(C)C (configuration not stated) [Disopyramide] showed an H1.0 immunofluorescence intensity of 103.
In the case of NC(=O)COc1c(F)cc(SCCNS(=O)(=O)c2ccccc2)cc1F, the H1.0 immunofluorescence intensity is reported as 93.5.
OC1CN2CCCC(O)C2C1O (configuration not stated) [Swainsonine] gave an H1.0 immunofluorescence intensity of 99.5.
Compound COc1cc2c(cc1O)CCNC2C (configuration not stated) [Salsoline] has an H1.0 immunofluorescence intensity of 91.

These compounds were tested on HCC1569 (assay: H1.0 immunofluorescence intensity relative to DMSO (% of DMSO); higher = stronger H1.0 induction, active = 140 or more). Conditions: concentration: 10 µM; 24 h.
Summary of the method: as §1
Cl.FC(F)(F)c1cccc(C2=CCN(CCc3ccc4ccccc4c3)CC2)c1 gave an H1.0 immunofluorescence intensity of 100.
In the case of COC(=O)C(N)CCCN=C(N)N[N+](=O)[O-].Cl [NG-Nitro-L-arginine methyl ester hydrochloride], the H1.0 immunofluorescence intensity is reported as 92.5.
For CC1=CC(=O)C2=C(C)CC(O)C3C(C)C(=O)OC3C12 (configuration not stated) [Austricin], the H1.0 immunofluorescence intensity was 98.1.
CC(=O)C1CCC2C3CCC4CC(O)CCC4(C)C3CCC12C (stereo not drawn) [5alpha-Pregnan-3alpha-ol-20-one] showed an H1.0 immunofluorescence intensity of 102.
For CCN1CC2(OC(=O)c3ccccc3NC(C)=O)CCC(OC)C34C1C(CC23)C1(O)CC(OC)C2CC4C1(O)C2OC (configuration not stated) [Lappaconitine], the H1.0 immunofluorescence intensity was 94.3.
Compound COC1=CC(=O)OC(C=Cc2ccccc2)C1 (racemic) has an H1.0 immunofluorescence intensity of 83.
Work on NC(Cc1ccc(N(CCCl)CCCl)cc1)C(=O)O (configuration not stated) [Melphalan] yielded an H1.0 immunofluorescence intensity of 96.1.
Cl.Cl.Oc1ccc2c3c1OC1c4[nH]c5c(c4CC4(O)C(C2)N(CC2CC2)CCC314)CC1(O)C2Cc3ccc(O)c4c3C1(CCN2CC1CC1)C5O4 (configuration not stated) [nor-Binaltorphimine dihydrochloride] gave an H1.0 immunofluorescence intensity of 89.7.
In the case of CC(C)C1(NC(=O)C2CC3c4cccc5[nH]cc(c45)CC3N(C)C2)OC2(O)C3CCCN3C(=O)C(Cc3ccccc3)N2C1=O.CS(=O)(=O)O (configuration not stated) [Dihydroergocristine methanesulfonate], the H1.0 immunofluorescence intensity is reported as 126.
Compound C=CCN1CCC23c4c5ccc(O)c4OC2C(=O)CCC3(O)C1C5 (configuration not stated) [Naloxone] has an H1.0 immunofluorescence intensity of 117.
For COc1ccccc1CN[C@H]1C2CCN(CC2)[C@H]1C(c1ccccc1)c1ccccc1, the H1.0 immunofluorescence intensity was 125.
CC(Cc1ccc2c(c1)OC(C(=O)[O-])(C(=O)[O-])O2)NCC(O)c1cccc(Cl)c1.[Na+].[Na+] (configuration not stated) gave an H1.0 immunofluorescence intensity of 95.9.
COc1ccc2c(c1OC)C(=O)OC2C1c2cc3c(cc2CCN1C)OCO3 (single isomer, unassigned; (+)) [(+)-Hydrastine] showed an H1.0 immunofluorescence intensity of 89.2.
CCCN1CCCC(c2cccc(C#N)c2)C1.Cl (stereo not drawn) [S(-)-DS 121 hydrochloride] showed an H1.0 immunofluorescence intensity of 84.5.
Work on COC12CC(COC(=O)c3cncc(Br)c3)CN(C)C1Cc1cn(C)c3cccc2c13 (configuration not stated) [Nicergoline] yielded an H1.0 immunofluorescence intensity of 102.
COC1C(O)C(C)OC(OC2CCC3(C=O)C(CCC4C3CCC3(C)C(C5=CC(=O)OC5)CCC43O)C2)C1O (configuration not stated) [Peruvoside] gave an H1.0 immunofluorescence intensity of 106.
Cl.Oc1ccc2c3c1OC1C(O)CCC4(O)C(C2)N(CC2CCC2)CCC314 (configuration not stated) [Nalbuphine hydrochloride] was tested, and the H1.0 immunofluorescence intensity was 88.2.
CC1CN(C2CCC(C#N)(c3ccc(F)cc3)CC2)CCC1(C(=O)O)c1ccccc1.Cl (configuration not stated) [Levocabastine.HCl] was tested, and the H1.0 immunofluorescence intensity was 115.
COc1ccc(O)c(C(C)(C)C)c1 gave an H1.0 immunofluorescence intensity of 91.3.
In the case of CC=C1CN2CCC34C(=C(CC=O)C1CC23)Nc1ccccc14 (configuration not stated) [Norfluorocurarine], the H1.0 immunofluorescence intensity is reported as 96.3.
In the case of COc1ccc(C(=O)N2CCCC2=O)cc1 [Aniracetam], the H1.0 immunofluorescence intensity is reported as 95.
CN1CCC23CCCCC2C1Cc1ccc(O)cc13.O=C(O)C(O)C(O)C(=O)O [Dextrorphan D-tartrate] was tested, and the H1.0 immunofluorescence intensity was 89.2.
CN1C2CC(OC(=O)C(CO)c3ccccc3)CC1C1OC12 (configuration not stated) [Scopolamine] showed an H1.0 immunofluorescence intensity of 96.7.
CCOC(=O)c1ncn2c1C1CCCN1C(=O)c1cc(OC)ccc1-2 (configuration not stated) was tested, and the H1.0 immunofluorescence intensity was 102.
With CCn1cc(C(=O)O)c(=O)c2cc3c(cc21)OCO3 [Oxolinic acid] the H1.0 immunofluorescence intensity was 101.
With CCCCCN(C)CCC(O)(P(=O)([O-])O)P(=O)(O)O.[Na+] the H1.0 immunofluorescence intensity was 102.
Work on CC(C)(C)C1(O)CC2OC(=O)CC23C(=O)OC2OC(=O)C(O)C231 (configuration not stated) [Bilobalide] yielded an H1.0 immunofluorescence intensity of 97.2.
CCCCCCCCCCCCCCCCOCC(O)COP(=O)([O-])OCC[N+](C)(C)C (configuration not stated) was tested, and the H1.0 immunofluorescence intensity was 104.
Compound CCN(C)C(=O)Oc1cccc([C@H](C)N(C)C)c1.O=C(O)C(O)C(O)C(=O)O has an H1.0 immunofluorescence intensity of 96.1.
For CC(=O)NBr [N-Bromoacetamide], the H1.0 immunofluorescence intensity was 90.3.
In the case of CCCC[N+]1(C)C2CC(OC(=O)C(CO)c3ccccc3)CC1C1OC12.[Br-] (single isomer, unassigned; (-)) [(-)-Scopolamine,n-Butyl-, bromide], the H1.0 immunofluorescence intensity is reported as 109.
With Cl.NC(=O)c1ccc(OCC(O)CN2CC=C(c3ccc(F)cc3)CC2)cc1 (configuration not stated) the H1.0 immunofluorescence intensity was 106.
With CN1CC(C(=O)NC2(C)OC3(O)C4CCCN4C(=O)C(Cc4ccccc4)N3C2=O)C=C2c3cccc4[nH]cc(c34)CC21 (configuration not stated) [Ergotamine] the H1.0 immunofluorescence intensity was 106.
For CC1CCCC=CC2CC(O)CC2C(O)C=CC(=O)O1 (configuration not stated) [Brefeldin A], the H1.0 immunofluorescence intensity was 208 (active).
CC(C)(C)NCC(O)c1ccccc1Cl (configuration not stated) [Tulobuterol] gave an H1.0 immunofluorescence intensity of 114.
CC(C)N(CCC(C(N)=O)(c1ccccc1)c1ccccn1)C(C)C (configuration not stated) [Disopyramide] gave an H1.0 immunofluorescence intensity of 98.5.
Compound NC(=O)COc1c(F)cc(SCCNS(=O)(=O)c2ccccc2)cc1F has an H1.0 immunofluorescence intensity of 106.
Work on OC1CN2CCCC(O)C2C1O (configuration not stated) [Swainsonine] yielded an H1.0 immunofluorescence intensity of 95.8.
For COc1cc2c(cc1O)CCNC2C (configuration not stated) [Salsoline], the H1.0 immunofluorescence intensity was 95.5.
